This note sets out measurements from PubChem BioAssay (Tox21).

The structures appear in SMILES notation. Values joined by “and” are separate entries in the source; they are usually repeats but may differ in a detail not shown here. Equal values may be shown once. Results filed as inconclusive are left out. Active and inactive are the calls of the source. Calls follow the shape of the dose curve; as a rule, active = well fitted cell-killing curve with a large enough effect in the repeat runs; inconclusive = weak or mixed curves, or effect the other way; inactive = flat fitted curve, though single readings scatter.

Test [1] is described as follows: cAMP Responsive Elements (CRE) small molecule antagonists, cell-based qHTS assay: qHTS cell viability counter screen (AID 2060913). Also: nearly all actives have a fitted effect of over 40% in size. The settings on record: CRE-bla HEK293T viability, CellTiter-Glo luminescence, 5 h; series mostly up to 92.4 µM. The method, boiled down: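 CRE-bla HEK293T cells (2,000/well, 18 h) given compound plus NKH477 0.25 uM final for 3 h at 37C; viability counter-screen by CellTiter-Glo luminescence in same wells after 30 min.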

A short description of test [2]: cAMP Responsive Elements (CRE) small molecule agonists, cell-based qHTS assay: qHTS cell viability counter screen (AID 2060914). Also: nearly all actives have a fitted effect of over 50% in size. The settings on record: CRE-bla HEK293T viability, CellTiter-Glo luminescence, 5 h; series mostly up to 92.4 µM. The gist of the method:
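In the same wells as the reporter read, viability of CRE-bla HEK 293T cells was quantified by CellTiter-Glo luminescence after a 3 h compound exposure.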
A general note: Quantitative high-throughput screening tests each substance at several concentrations.
Potency is read from the fitted curve at half-maximal effect.

`ClC(Cl)(Cl)Cl`: the Potency entry in test [1] and in test [2] was “inactive” throughout.
Regarding `CCOC(=O)Cc1ccccc1`, the Potency entry in test [1] and in test [2] was “inactive” each time.
With `C=Cc1cccc(CCl)c1`, the Potency entry in test [1] and in test [2] was “inactive” throughout.
Regarding `C=CCOC(=O)c1ccccc1N`, the Potency result in test [1] and in test [2] was “inactive” each time.
Regarding `N#CC1(N=NC2(C#N)CCCCC2)CCCCC1`, the Potency result in test [1] and in test [2] was “inactive” in each case.
Consider `CCNc1nc(Cl)nc(NC(C)(C)C#N)n1`, for which the Potency entry in test [1] and in test [2] was “inactive” throughout.
On to `CNC(C)Cc1ccc2c(c1)OCO2` (centres undefined), for which the Potency result in test [1] and in test [2] was “inactive” throughout.
Turning to `CCN(CC)CCN1C(=O)CN=C(c2ccccc2F)c2cc(Cl)ccc21`, the Potency entry in test [1] and in test [2] was “inactive” throughout.
As for `N#CC(c1ccccc1)c1ccccc1`, the Potency result in test [1] and in test [2] was “inactive” in each case.
For the compound `O=c1[nH]c2ccccc2n1C1CCNCC1`, the Potency entry in test [1] is “inactive”. Further, in test [2], the Potency was 0.266 µM (active).
Turning to `Cc1ccc2c(c1N)C(=O)c1ccccc1C2=O`, the Potency entry in test [1] and in test [2] was “inactive” throughout.
Take `CN/C(=N\[N+](=O)[O-])NCC1CCOC1` (centres undefined): the Potency result in test [1] and in test [2] was “inactive” throughout.
On to `C#CCOC(C(=O)OCCN(C)C)(c1ccccc1)c1ccccc1`, for which the Potency entry in test [1] and in test [2] was “inactive” each time.
Turning to `CC(N)=S`, the Potency result in test [1] and in test [2] was “inactive” each time.
On to `c1ccc2c(c1)CCCC2`, for which the Potency result in test [1] and in test [2] was “inactive” throughout.
Take `CCCCCl`: the Potency entry in test [1] and in test [2] was “inactive” throughout.
For the compound `c1ccc(-c2ccccc2)cc1`, the Potency entry in test [1] and in test [2] was “inactive” in each case.
For `O=c1[nH]c2ccccc2o1`, the Potency result in test [1] and in test [2] was “inactive” each time.
For `CC(C)N(C(=O)SC/C(Cl)=C/Cl)C(C)C`, the Potency entry in test [1] and in test [2] was “inactive” throughout.
Consider `CCOP(=O)(OCC)Oc1ccc([N+](=O)[O-])cc1`, for which the Potency result in test [1] and in test [2] was “inactive” in each case.
As to `CCOc1cc(Oc2ccc(C(F)(F)F)cc2Cl)ccc1[N+](=O)[O-]`, the Potency result in test [1] and in test [2] was “inactive” throughout.
For the compound `CC1(C)[C@H](C(=O)O[C@H](C#N)c2cccc(Oc3ccccc3)c2)[C@@H]1/C=C(\Cl)C(F)(F)F`, the Potency result in test [1] and in test [2] was “inactive” in each case.
As for `C=CC(=O)OC`, the Potency entry in test [1] and in test [2] was “inactive” each time.
As for `CCCCCCCCn1sccc1=O`, the Potency in test [1] was 54.6 µM (active) and 64.1 µM (active); in test [2] it was 43.4 µM (active).
For the compound `CSc1nnc(C(C)(C)C)c(=O)n1N`, the Potency result in test [1] and in test [2] was “inactive” each time.
Consider `Nc1ccccc1-c1ccccc1`, for which the Potency entry in test [1] and in test [2] was “inactive” throughout.
For `BrCCCCCCBr`, the Potency result in test [1] and in test [2] was “inactive” throughout.
In the case of `O=c1oc2ccccc2c(O)c1C(CC(O)c1ccc(-c2ccc(Br)cc2)cc1)c1ccccc1` (centres undefined), the Potency entry in test [1] and in test [2] was “inactive” throughout.
As for `[Cl-].[Cl-].[Cl-].[Fe+3]`, the Potency result in test [1] and in test [2] was “inactive” each time.
As to `CC(C)c1c(CN(C)C(C)Cc2ccccc2)n(C)n(-c2ccccc2)c1=O` (centres undefined), the Potency result in test [1] and in test [2] was “inactive” throughout.
For `Cn1c(-c2ccccc2)cc(-c2ccccc2)[n+]1C`, the Potency entry in test [1] and in test [2] was “inactive” throughout.
Consider `O=C(O)C(Br)CBr` (centres undefined), for which the Potency result in test [1] and in test [2] was “inactive” in each case.
For the compound `C[C@H]1CNCCc2ccc(Cl)cc21`, the Potency entry in test [1] and in test [2] was “inactive” in each case.
Consider `CC1CN1P(=O)(N1CC1C)N1CC1C` (centres undefined), for which the Potency result in test [1] and in test [2] was “inactive” throughout.
Consider `CCC#N`, for which the Potency entry in test [1] and in test [2] was “inactive” each time.
In the case of `O=[N+]([O-])c1ccccc1-c1ccccc1`, the Potency entry in test [1] and in test [2] was “inactive” each time.
Take `N#CC(C#N)=Cc1ccc(O)c(O)c1`: the Potency entry in test [1] and in test [2] was “inactive” in each case.
Regarding `CC(=O)NC1CCSC1=O` (centres undefined), the Potency result in test [1] and in test [2] was “inactive” each time.
Turning to `c1ccc2c(c1)[nH]c1cnccc12`, the Potency result in test [1] and in test [2] was “inactive” in each case.
As to `NC(=O)c1cc([N+](=O)[O-])cc([N+](=O)[O-])c1`, the Potency entry in test [1] and in test [2] was “inactive” throughout.
Regarding `Cc1cc(Cl)ccc1O[C@H](C)C(=O)O`, the Potency entry in test [1] and in test [2] was “inactive” each time.
In the case of `CCCCCCCCCCBr`, the Potency entry in test [1] and in test [2] was “inactive” throughout.
With `C[C@]1(O)CC[C@H]2[C@@H]3CCC4=CC(=O)CC[C@]4(C)[C@@]3(F)[C@@H](O)C[C@@]21C`, the Potency result in test [1] and in test [2] was “inactive” each time.
Regarding `CCCCC/C=C\C/C=C\C/C=C\C/C=C\CCCC(=O)NCC(=O)O`, the Potency result in test [1] and in test [2] was “inactive” in each case.
Turning to `C[C@H](CN1CCOCC1)C(C(=O)N1CCCC1)(c1ccccc1)c1ccccc1`, the Potency result in test [1] and in test [2] was “inactive” in each case.
Regarding `CN1[C@@H]2CC[C@H]1CC(O)C2` (some centres undefined), the Potency result in test [1] and in test [2] was “inactive” throughout.
As for `OCCOc1ccccc1`, the Potency result in test [1] and in test [2] was “inactive” throughout.
Turning to `C=CC(=O)OCCCCO`, the Potency entry in test [1] and in test [2] was “inactive” in each case.
Take `Cc1cccc([N+](=O)[O-])c1`: the Potency entry in test [1] and in test [2] was “inactive” each time.
In the case of `O=[N+]([O-])c1cc([As](=O)(O)O)ccc1O`, the Potency result in test [1] and in test [2] was “inactive” throughout.
On to `SCc1ccccc1`, for which the Potency result in test [1] and in test [2] was “inactive” in each case.
Regarding `c1ccoc1`, the Potency entry in test [1] and in test [2] was “inactive” in each case.
